The test system of experiment [1] is DLD1. Briefly: cell viability (CellTiter-Glo) relative to plate median (fraction of plate median); higher = more viable cells. Conditions: 5 µM; treatment time 24 h; reporter: 7TFP. In short, it runs like this: (§1)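 For this screen, colorectal cancer cell lines carrying stable lentiviral TCF/Wnt firefly luciferase reporters, either 7TFP or TCF4/Wnt, were seeded into 384-well plates. A day's wait of 24 h preceded addition of library compounds at a final 5 µM, which stayed on the cells for 24 h. Firefly luciferase or CellTiterGlo luminescence, read on parallel plates, was normalised to the plate median per well, and the reported value is the mean of two independent replicates.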

For a further experiment, the system named is HCT116. The description is as above. The note with it: 5 µM; treatment time 24 h; reporter: TCF4/Wnt. In short, it runs like this: as §1
Experiment [2] concerns SW480. The experiment is described as above. Conditions: 5 µM; treatment time 24 h; reporter: 7TFP. In short, it runs like this: as §1
In experiment [3] the test system is DLD1. Briefly: TCF/Wnt firefly luciferase reporter signal relative to plate median (fraction of plate median); higher = higher Wnt reporter signal. The note with it: 5 µM; treatment time 24 h; reporter: 7TFP. In short, it runs like this:
as §1
(In a reporter assay the amount or activity of a reporter protein is the signal.)

Experiment [4] concerns SW480. Described as above. Conditions: 5 µM; treatment time 24 h; reporter: 7TFP. The procedure, abridged: as §1

Results on 13 compounds are retold here after the supplement of paper PMC6522484.

Each structure is given as a SMILES string. ± gives the standard deviation of the averaged measurements.

With `CCCCC(=O)O[C@]1(C(=O)CO)[C@@H](C)C[C@H]2[C@@H]3CCC4=CC(=O)C=C[C@]4(C)[C@@]3(F)[C@@H](O)C[C@@]21C`, the cell viability is 1.04 ± 0.021 in the experiment on DLD1 [1], 1.15 ± 0.028 in the experiment with HCT116 and 0.987 ± 0.047 in the experiment on SW480 [2]. The “TCF/Wnt firefly luciferase reporter signal” value was 0.868 ± 0.011 in the experiment on DLD1 [3] and 0.942 ± 0.22 in the experiment on SW480 [4].
On the same counts, the results for `NC(Cn1ccc(=O)c(O)c1)C(=O)O` (stereo not given) are 0.987 ± 0.076, 0.8415 ± 0.00071, 0.989 ± 0.044, 0.85 ± 0.016 and 0.947 ± 0.12.
On the same counts, the results for `Cc1cc(C)nc(NS(=O)(=O)c2ccc(N)cc2)n1` are 1.07 ± 0.11, 0.975 ± 0.078, 1.03 ± 0.047, 1.025 ± 0.0071 and 1.08 ± 0.05.
For `OC[C@H]1O[C@@H](O[C@@H]2[C@@H](CO)OC(O)(CO)[C@H]2O)[C@H](O)[C@@H](O)[C@H]1O` (mixture of isomers) the same measures were 0.999 ± 0.0014, 0.99 ± 0.028, 0.984 ± 0.0028, 1.07 ± 0.18 and 1.02 ± 0.034.
With `CC(=O)c1c2c(c(C)n1-c1ccccc1C(=O)O)C(=O)c1c(O)cccc1C2=O` [Bhimamycin D], the cell viability in the experiment with DLD1 [1] worked out at 1.02 ± 0.048; in the experiment on HCT116, 0.863 ± 0.025; with SW480 [2], 0.969 ± 0.072. In addition, the “TCF/Wnt firefly luciferase reporter signal” value with DLD1 [3] is 1.05 ± 0.11; in the experiment with SW480 [4], 1.08 ± 0.042.
`COc1ccc(OC)c(C(O)CNC(=O)CN)c1` (stereo not given): the cell viability amounted to 0.944 ± 0.067 in the experiment with DLD1 [1], 0.912 ± 0.064 in the experiment on HCT116 and 1.03 ± 0.035 in the experiment with SW480 [2]. Further, the results for the “TCF/Wnt firefly luciferase reporter signal” value in the experiment with DLD1 [3] and with SW480 [4] were 1.06 ± 0.2 and 1.16 ± 0.092, respectively.
As for `CCCc1cc(=O)[nH]c(=S)[nH]1`, the figures for the cell viability in the experiment on DLD1 [1], in the experiment with HCT116 and with SW480 [2] were 0.959 ± 0.033, 1.065 ± 0.0071 and 0.998 ± 0.031, respectively. Also, the “TCF/Wnt firefly luciferase reporter signal” value turned out to be 0.98 ± 0.057 in the experiment on DLD1 [3] and 1.02 ± 0.028 in the experiment with SW480 [4].
For `CC(C)CC(NC(=O)OCC1c2ccccc2-c2ccccc21)C(=O)O` (stereo in doubt) the same measures were 1.06 ± 0.057, 0.996 ± 0.035, 1.01 ± 0.021, 0.979 ± 0.027 and 1.02 ± 0.029.
For `N[C@@H](CSCSC[C@H](N)C(=O)O)C(=O)O` the same measures were 0.966 ± 0.013, 0.915 ± 0.022, 0.9935 ± 0.0092, 1.05 ± 0.014 and 0.934 ± 0.048.
On the same counts, the results for `C[C@H]1C[C@@H]2[C@H]([C@@H](O)C[C@@]3(C)[C@H]2CC[C@]3(O)C(=O)CO)[C@@]2(C)C=CC(=O)C=C12` are 1.01 ± 0.029, 1.02 ± 0.056, 1.04 ± 0.014, 0.9235 ± 0.005 and 1.02 ± 0.062.
For `O=C1[C@H](CC[C@H](O)c2ccc(F)cc2)[C@@H](c2ccc(O)cc2)N1c1ccc(F)cc1`, the results for the cell viability in the experiment on DLD1 [1], with HCT116 and in the experiment with SW480 [2] were 0.828 ± 0.15, 1.01 ± 0.063 and 0.961 ± 0.084, respectively. The “TCF/Wnt firefly luciferase reporter signal” value in the experiment with DLD1 [3] is 0.952 ± 0.17; in the experiment with SW480 [4], 0.919 ± 0.11.
For `NC(=O)N1c2ccccc2CC(=O)c2ccccc21` the same measures were 0.9 ± 0.09, 0.847 ± 0.09, 1.03 ± 0.014, 1.06 and 1.1 ± 0.14.
For `CC(C)(C)NC[C@H](O)c1ccc(O)c(CO)c1` the same measures were 1.01 ± 0.13, 0.93 ± 0.061, 0.972 ± 0.069, 1.02 and 1.07 ± 0.092.
